Screens deposited in PubChem BioAssay by National Center for Advancing Translational Sciences (NCATS).
Most compounds without a hit are left out; they make up all but 19% or so of the library.
HT1080 IDH1KD tx: HT-1080 IDH1 knockdown cell toxicity (counter line); HT-1080 IDH1 knockdown viability, ATP luminescence, 48 h; Potency, µM (series often up to 46.1 µM), for inactives: top-dose activity, negative = toxicity, most hits filed as cytotoxic; 360,000 compounds, 2% hits;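 note: 0% = DMSO wells and -100% = cell-free medium wells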
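HT-1080-IDH1KD cells (IDH1 knocked down), 750/well in RPMI with 5% FBS, treated with compound 48 h at 37 degrees C. Viability by CellTiter-Glo luminescence, normalised to DMSO and no-cell wells; concentration-response curves classed.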
HT1080-NT tox: kills 2HG-producing HT-1080-NT fibrosarcoma cells. HT-1080-NT fibrosarcoma viability, CellTiter-Glo ATP luminescence, 48 h. Potency, µM (series often up to 46.1 µM), without a hit: top-dose activity, negative = less viability, actives largely listed as cytotoxic. 360,000 compounds, 1.6% hits;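 note: NT is the 2HG producing partner of a matched IDH1 knockdown line; 0% = DMSO-treated cells and -100% = media-only wells without cells; nearly all actives have a fitted effect of over 55% in size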
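Read-out is CellTiter-Glo luminescence after 10 minutes at room temperature, following 48 hours' compound treatment of HT-1080-NT cells (750 cells/well, RPMI, 5% FBS, 37 degrees C).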
KB-3-1 cytotox: KB-3-1 parental cell cytotoxicity; 400,000 compounds, 1.4% hits; Potency, µM (highest dose often 46.1 µM), hits mostly cytotoxic; KB-3-1 viability, CellTiter-Glo ATP luminescence, 72 h; AID 1347075; note: nearly all actives have a fitted effect of over 60% in size
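Luminescent ATP read-out (CellTiter-Glo) measures survival of drug-naive KB-3-1 cells after 72 h compound exposure at 37 °C. Titration series was screened from lowest to highest concentration, with DMSO vehicle plates as background controls.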
KB-V1 cytotox: kills drug-selected multidrug resistant KB-V1 cells; Potency, µM (titrated, usually from 46.1 µM), usual class: cytotoxic; 400,000 compounds, 3.4% hits; AID 1347076; KB-V1 MDR cells viability, CellTiter-Glo, 72 h; note: nearly all actives have a fitted effect of over 60% in size
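In this primary screen, KB-V1 cells overexpressing P-gp are incubated with library compounds (lowest to highest concentration) for 72 h at 37 degrees C before a luminescent ATP viability read.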
DT40 TDP1 no CPT: qHTS for Inhibitors of human tyrosyl-DNA phosphodiesterase 1 (TDP1): qHTS in cells in absence of CPT; DT40 Tdp1-/- hTDP1 cells, no CPT, ATP luminescence, 48 h; Potency, µM (titrated, usually from 46.2 µM), for inactives: top-dose activity change, negative = growth inhibition, usual class: inhibitors; 420,000 compounds, 15% hits; note: nearly all actives have a fitted effect of over 55% in size
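Cells were dispensed at 400 per well, compounds added by pin tool, plates incubated ≥48 hr at 37 °C, then CellTiter-Glo added for 30 min at room temperature before luminescence reading. Line: DT40 Tdp1-/- complemented with hTDP1; camptothecin omitted.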
TDP1 cell CPT: DT40-hTDP1 cell growth loss with CPT; chicken DT40 Tdp1-/-;hTDP1 cells + 20 nM CPT, ATP luminescence, 48 h; Potency, µM (top dose mostly 46.2 µM), for the others: at the top dose activity change, negative = growth inhibition, hits mostly inhibitors; 420,000 compounds, 12% hits; AID 686979; note: nearly all actives have a fitted effect of over 55% in size
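Cell growth measured by CellTiter-Glo luminescence after a minimum 48 h, 37 C compound exposure with 20 nM CPT in Tdp1-knockout DT40 cells stably expressing hTDP1, seeded 400/well; qHTS titration format.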
Numbers without * were called inactive; [ ] = another dose, or the depositor's remark. Calls come from the whole dose curve; as a rule, active = well fitted curve in the direction sought with a large enough effect; inconclusive = small, poorly fitted or top-dose-only effect, or another doubt; inactive = no such curve, though single readings can be large; an effect the other way counts as inactive or inconclusive. Unless noted, % is set by controls: 0 for no effect and ±100 for the full control effect; potency is the fitted concentration of half-maximal effect.

Results for Cc1nn(-c2ccccn2)c2c1-c1nc(N)sc1CC2 ?
KB-3-1 cytotox: inconclusive; KB-V1 cytotox: inconclusive; DT40 TDP1 no CPT: 18µM*; TDP1 cell CPT: 20µM*

Results for O=C1CN(/N=C/c2ccc([N+](=O)[O-])o2)C(=O)N1 ?
HT1080 IDH1KD tx: inconclusive; HT1080-NT tox: inconclusive; KB-3-1 cytotox: inconclusive; KB-V1 cytotox: inconclusive; DT40 TDP1 no CPT: 16µM*; TDP1 cell CPT: 21µM*

Results for Cc1ccc(C(NC(=O)C2CCN(Cc3ccc(Oc4ccccc4)cc3)CC2)c2ccccn2)cc1 (configuration not stated) ?
HT1080 IDH1KD tx: 21µM*; HT1080-NT tox: 15µM*; KB-3-1 cytotox: inactive; KB-V1 cytotox: inactive; DT40 TDP1 no CPT: 23µM*; TDP1 cell CPT: inconclusive

Results for CN1CCC2(CC1)N=C(c1ccc(F)cc1)C(=S)N2C(=O)c1ccccc1 ?
HT1080 IDH1KD tx: -23%; HT1080-NT tox: -25%; KB-3-1 cytotox: inconclusive; KB-V1 cytotox: inconclusive; DT40 TDP1 no CPT: 12µM*; TDP1 cell CPT: 7.3µM*

What do the screens show for `Cc1ccc(NC(=O)CN2C(=O)COc3ccc(S(=O)(=O)NC4CCCC4)cc32)cc1N(C)C`?
KB-3-1 cytotox: inactive; KB-V1 cytotox: inactive; DT40 TDP1 no CPT: inconclusive; TDP1 cell CPT: -25%

What do the screens show for `Cc1ccc2c(c1)nnn2C1CCN(CC(=O)N2CCN(c3ccc(F)cc3)CC2)CC1`?
HT1080 IDH1KD tx: -5%; HT1080-NT tox: -6%; KB-3-1 cytotox: inactive; KB-V1 cytotox: inactive; DT40 TDP1 no CPT: 26µM*; TDP1 cell CPT: 16µM*

Results for CN(C)CC/C=C1/c2cc(F)ccc2Sc2ccc(Cl)cc21 ?
HT1080 IDH1KD tx: 16µM*; HT1080-NT tox: 23µM*; KB-3-1 cytotox: inactive; KB-V1 cytotox: inactive; DT40 TDP1 no CPT: 18µM*; TDP1 cell CPT: inconclusive

Results for Cc1cccn2c(=O)c3cc(C#N)c(=NC(=O)c4cccs4)n(CCCOC(C)C)c3nc12 ?
HT1080 IDH1KD tx: 2%; HT1080-NT tox: 0%; KB-3-1 cytotox: inactive; KB-V1 cytotox: inconclusive; DT40 TDP1 no CPT: 18µM*; TDP1 cell CPT: inconclusive

What do the screens show for `C/C=C/Cn1c(Br)nc2c1c(=O)n(C)c(=O)n2C`?
HT1080 IDH1KD tx: 2%[9.24 µM]; HT1080-NT tox: 6%; KB-3-1 cytotox: inactive; KB-V1 cytotox: inactive; DT40 TDP1 no CPT: -23%; TDP1 cell CPT: inconclusive

How did COc1ccc(NC(=S)NC(=O)c2cncc(Br)c2)cc1 do in these assays?
HT1080 IDH1KD tx: 18%; HT1080-NT tox: 1%; KB-3-1 cytotox: inactive; KB-V1 cytotox: inactive; DT40 TDP1 no CPT: inconclusive; TDP1 cell CPT: 8%

How did CCCCN1CCCc2cc(CN(CCCN3CCOCC3)C(=O)Nc3ccc(CC)cc3)ccc21 do in these assays?
KB-3-1 cytotox: inactive; KB-V1 cytotox: inactive; DT40 TDP1 no CPT: 21µM*; TDP1 cell CPT: inconclusive

What do the screens show for `CCOC(=O)[C@]12CCC=C1N(Cc1ccc3c(c1)OCO3)C(=O)[C@H](CC(=O)NCCCCc1ccccc1)C2`?
HT1080 IDH1KD tx: inconclusive; HT1080-NT tox: inconclusive; KB-3-1 cytotox: inconclusive; KB-V1 cytotox: inconclusive; DT40 TDP1 no CPT: 21µM*; TDP1 cell CPT: inconclusive

Results for CCOC(=O)[C@@H]1[C@H]2COc3ccccc3[C@H]2N2C(=O)N(c3cccc(C)c3)C(=O)[C@]12C ?
HT1080 IDH1KD tx: 2%; HT1080-NT tox: 19%; KB-3-1 cytotox: inactive; KB-V1 cytotox: inactive; DT40 TDP1 no CPT: -6%; TDP1 cell CPT: -9%

Results for CCc1nc2c(OCCC3CCCCC3)cccn2c1N(C=O)Cc1ccccc1 ?
HT1080 IDH1KD tx: inconclusive; HT1080-NT tox: inconclusive; KB-3-1 cytotox: inactive; KB-V1 cytotox: inactive; DT40 TDP1 no CPT: inconclusive; TDP1 cell CPT: 16µM*

What do the screens show for `Cc1onc(-c2ccccc2)c1C(=O)NC(C)CCc1ccccc1` (configuration not stated)?
HT1080 IDH1KD tx: -17%; HT1080-NT tox: 1%; KB-3-1 cytotox: inactive; KB-V1 cytotox: inactive; DT40 TDP1 no CPT: inconclusive; TDP1 cell CPT: -25%

What do the screens show for `Cc1ccc(SSc2cc(C)ccc2N)c(N)c1`?
HT1080 IDH1KD tx: -15%; HT1080-NT tox: -24%; KB-3-1 cytotox: inconclusive; KB-V1 cytotox: inactive; DT40 TDP1 no CPT: 8.2µM*; TDP1 cell CPT: 7.3µM*
